Values joined by “and” are separate entries in the source; they are usually repeats but may differ in a detail not shown here. Equal entries are not always repeated. Results filed as inconclusive are left out. Active and inactive are the calls of the source. Unless noted, calls come from the whole dose curve; as a rule, active = well fitted curve in the direction sought with a large enough effect; inconclusive = small, poorly fitted or top-dose-only effect, or another doubt; inactive = no such curve, though single readings can be large; an effect the other way counts as inactive or inconclusive.
Experiments:
[1] = Counterscreen for APE1 Inhibitors: Fluorescent Dye Displacement Validation Assay (AID 1707);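 note: plate controls were ThO with dsDNA and no compound for no effect and ThO without dsDNA for full effect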
Method in brief: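 Loss of Thiazole Orange fluorescence marks promiscuous DNA binders. The dye (250 nM) is mixed with 50 nM abasic-site dsDNA in pH7.5 Tris buffer containing MgCl2, then compounds are added and emission is read once.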

[2] = molecular target: Endonuclease 4 (Escherichia coli (strain K12)) (UniProt P0A6C1); experiment: Counterscreen for APE1 Inhibitors: qHTS Validation Assay for Inhibitors of Endonuclease IV (AID 1708); note: % is set by controls: 0 for no effect and ±100 for the full control effect
Method in brief: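 Incision of a double-stranded 50 nM TAMRA/BHQ-2 abasic substrate was followed kinetically (525/598 nm, reads every 60 s) after 15 min enzyme–compound preincubation with 2 nM EndoIV in pH 7.5 Tris buffer with MgCl2, DTT and Tween-20; concentration-response format.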

[3] = qHTS for differential inhibitors of proliferation of Plasmodium falciparum line 7G8 (AID 1815);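 note: parasite growth measured after three days of incubation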; note: potency is the fitted concentration of half-maximal effect;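 for activity change, negative = inhibition: plate controls were vehicle wells for no effect and reference inhibitor wells for full effect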
[4] = qHTS for differential inhibitors of proliferation of Plasmodium falciparum line GB4 (AID 1816); conditions: Potency: Plasmodium falciparum GB4 proliferation inhibition;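 note: parasite growth measured after 72 h incubation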; note: potency is the fitted concentration of half-maximal effect;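 for activity change, negative = inhibition: 0% = vehicle DMSO and -100% = reference inhibitor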
[5] = qHTS Assay for Lipid Storage Modulators (AID 1519; calls by dose curve; for activity change, negative = inhibition: % is set by controls: 0 for no effect and ±100 for the full control effect); conditions: Drosophila S3 cells, BODIPY lipid droplet/cell ratio, laser cytometry, cells loaded with oleic acid
Method in brief: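 Cells seeded at 5,000 per well were treated with compounds over a concentration series and loaded with oleic acid (400 uM, as added). Lipid droplet fluorescence (488 nm excitation, 500-530 nm channel) was read by laser-scanning cytometry and normalized to 20 uM Triacsin C.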

[6] = molecular target: DNA repair nuclease/redox regulator APEX1 (Homo sapiens) (UniProt P27695); experiment: qHTS Validation Assay for Inhibitors of the Human Apurinic/apyrimidinic Endonuclease 1 (APE1) (AID 1705;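 note: TAMRA fluorescence gain over two minutes as APE1 cuts a quenched THF abasic duplex; % is set by controls: 0 for no effect and ±100 for the full control effect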)
Method in brief: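 qHTS, 1536-well. APE1 + cpd 15 min RT → 50 nM TAMRA/BHQ-2 THF-abasic dsDNA substrate → kinetic fluorescence, 3 reads/60 s; delta(read3−read1) = reaction progress. No-enzyme buffer = negative control.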

[7] = Cell Viability - LYMP2-010 (AID 981);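 note: cells exposed to compound for 24 hours at 37 °C; nearly all actives have a fitted effect of over 55% in size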; note: potency is the fitted concentration of half-maximal effect
Method in brief: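 Steps: seed 2500 LYMP2-010 cells per well; incubate 5 hr at 37 C; add compound; incubate 24 hr at 37 C; add CellTiter-Glo, wait 30 min at room temperature; read luminescence. Concentration-response fitted to Hill equation for AC50.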

[8] = Cell Viability - LYMP2-012 (AID 982);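 note: cellular ATP by luciferase luminescence where a drop means cytotoxicity; cells exposed to compound for one day before reading; nearly all actives have a fitted effect of over 55% in size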; note: potency is the fitted concentration of half-maximal effect
[9] = Cell Viability - LYMP2-014 (AID 983);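 note: cells exposed to compound for 24 h at 37 °C; nearly all actives have a fitted effect of over 50% in size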; note: potency is the fitted concentration of half-maximal effect
Method in brief: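 Cells are plated at 2500/well and left 5 hr at 37 C. Compounds are added across a concentration range and incubated 24 hr at 37 C in complete medium. CellTiter-Glo is added, and luminescence is read after 30 min at room temperature.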

[10] = Cell Viability - LYMP2-016 (AID 984);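 note: cells exposed to compound for 24 hours at 37 °C; nearly all actives have a fitted effect of over 55% in size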; note: potency is the fitted concentration of half-maximal effect
Method in brief: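 Cells were seeded at 2500 per well and rested 5 hr before a 24 hr compound exposure at 37 C. Viability was then gauged as cellular ATP by luciferase luminescence, with AC50 values fitted to the Hill equation.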

[11] = Cell Viability - LYMP2-018 (AID 985); note: nearly all actives have a fitted effect of over 50% in size; note: potency is the fitted concentration of half-maximal effect
Method in brief: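 Seed 2500 lymphoblastoid cells per well, incubate 5 hr at 37 C, add compound and incubate 24 hr at 37 C, add CellTiter-Glo, wait 30 min at room temperature, then read luminescence.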

[12] = Cell Viability - LYMP2-020 (AID 986);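 note: cells exposed to compound for 24 h at 37 °C; nearly all actives have a fitted effect of over 55% in size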; note: potency is the fitted concentration of half-maximal effect
Method in brief: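 Seed 2500 cells per well and incubate 5 hr at 37 C. Add compounds at a concentration series and incubate 24 hr at 37 C. Add CellTiter-Glo, wait 30 min at RT, read luminescence, and fit a Hill curve for AC50.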

[13] = Cell Viability - LYMP2-022 (AID 987); note: nearly all actives have a fitted effect of over 55% in size; note: potency is the fitted concentration of half-maximal effect
Method in brief: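 Cells were seeded at 2500 per well, rested 5 hr at 37 C, and treated with titrated compounds for 24 hr at 37 C. Cellular ATP was then quantified by luciferase luminescence, and AC50 values were derived from Hill-modelled concentration-response curves.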

[14] = Cell Viability - LYMP2-024 (AID 988); note: nearly all actives have a fitted effect of over 60% in size; note: potency is the fitted concentration of half-maximal effect
Method in brief: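 qHTS cytotoxicity, human lymphoblastoid line, complete medium; 24 h cpd treatment, 37 C; CellTiter-Glo ATP luminescence readout; tetraoctylammonium bromide positive control; AC50 via Hill fit.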

[15] = Cell Viability - LYMP2-026 (AID 989);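 note: cells exposed to compound for 24 h at 37 °C; nearly all actives have a fitted effect of over 50% in size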; note: potency is the fitted concentration of half-maximal effect
Method in brief: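 Cells are seeded at 2500 per well and held 5 hr at 37 C. Compounds are added in concentration series for 24 hr, then CellTiter-Glo reagent is applied and luminescence read.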

[16] = Cell Viability - LYMP1-002 - Assay at 40 hr (AID 994); note: nearly all actives have a fitted effect of over 60% in size; note: potency is the fitted concentration of half-maximal effect
Method in brief: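 Cells are plated at 2500 per well and rested 5 hr at 37 C. Compounds are added and incubated 40 hr at 37 C. CellTiter-Glo reagent is added for 30 min at room temperature before luminescence is read.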

[17] = molecular target: Alpha-galactosidase A (Homo sapiens) (UniProt P06280); experiment: Counterscreen for Glucocerebrosidase Inhibitors: qHTS Assay for Human alpha-Galactosidase at pH 4.5 (AID 992); note: 0% is about no effect
Method in brief: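 Each compound is preincubated briefly with 2 nM enzyme before substrate addition (80 uM); plates then sit 20 min at ambient temperature, are quenched with 1M NaOH/1M glycine, and read fluorometrically.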

[18] = molecular target: alpha-glucosidase (Oryza sativa, rice) (UniProt Q653V4); experiment: Counterscreen for Glucocerebrosidase Inhibitors: qHTS Assay for Rice alpha-Glucosidase at pH 5.0 (AID 997);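 note: 0% = full activity with enzyme and -100% = basal without enzyme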
Method in brief: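 Endpoint fluorogenic assay at pH 5.0: compounds (0.7 nM to 77 uM) titrated against 4 nM rice enzyme and 400 uM 4-MU-alpha-glucoside for 20 min at room temperature; NaOH/glycine stop, read ex 365/em 440 nm, Hill-fitted AC50.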

[19] = molecular target: Alpha-galactosidase (Coffea arabica) (UniProt Q42656); experiment: Counterscreen for Glucocerebrosidase Inhibitors: qHTS Assay for Coffee Bean alpha-Galactosidase at pH 5.9 (AID 998);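 note: plate controls were uninhibited enzyme for no effect and no-enzyme basal signal for full effect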
Method in brief: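 Fluorogenic 4-MU substrate hydrolysis, 80 uM substrate and 2 nM coffee bean alpha-galactosidase, pH 5.9 citrate buffer, 20 min at room temperature, then NaOH/glycine stop. Titration 0.7 nM–77 uM, normalized to no-enzyme and enzyme controls, AC50 via Hill equation.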

Chain of Alpha-galactosidase A (Homo sapiens) (P06280 whole entry, looked up): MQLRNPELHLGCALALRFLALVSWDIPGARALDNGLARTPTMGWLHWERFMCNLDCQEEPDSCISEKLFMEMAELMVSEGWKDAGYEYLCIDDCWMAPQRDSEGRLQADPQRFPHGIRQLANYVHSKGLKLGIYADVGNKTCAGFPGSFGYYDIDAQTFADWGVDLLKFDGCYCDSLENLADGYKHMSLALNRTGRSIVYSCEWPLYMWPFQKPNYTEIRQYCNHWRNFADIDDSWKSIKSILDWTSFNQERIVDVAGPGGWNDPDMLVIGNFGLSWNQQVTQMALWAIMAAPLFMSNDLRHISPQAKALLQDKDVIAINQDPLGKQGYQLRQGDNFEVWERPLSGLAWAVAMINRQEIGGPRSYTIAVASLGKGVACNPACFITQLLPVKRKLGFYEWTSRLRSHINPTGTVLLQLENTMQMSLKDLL
Chain of DNA repair nuclease/redox regulator APEX1 (Homo sapiens) (P27695 whole entry, looked up): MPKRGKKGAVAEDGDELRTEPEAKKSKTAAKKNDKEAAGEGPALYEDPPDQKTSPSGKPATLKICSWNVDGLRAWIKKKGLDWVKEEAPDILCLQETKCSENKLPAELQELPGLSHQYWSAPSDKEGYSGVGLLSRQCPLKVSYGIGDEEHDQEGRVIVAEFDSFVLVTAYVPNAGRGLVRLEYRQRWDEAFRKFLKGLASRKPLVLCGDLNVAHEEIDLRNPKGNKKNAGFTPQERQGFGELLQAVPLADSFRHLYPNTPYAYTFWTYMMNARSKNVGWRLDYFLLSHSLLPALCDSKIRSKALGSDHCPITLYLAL
Chain of Alpha-galactosidase (Coffea arabica) (Q42656 whole entry, looked up): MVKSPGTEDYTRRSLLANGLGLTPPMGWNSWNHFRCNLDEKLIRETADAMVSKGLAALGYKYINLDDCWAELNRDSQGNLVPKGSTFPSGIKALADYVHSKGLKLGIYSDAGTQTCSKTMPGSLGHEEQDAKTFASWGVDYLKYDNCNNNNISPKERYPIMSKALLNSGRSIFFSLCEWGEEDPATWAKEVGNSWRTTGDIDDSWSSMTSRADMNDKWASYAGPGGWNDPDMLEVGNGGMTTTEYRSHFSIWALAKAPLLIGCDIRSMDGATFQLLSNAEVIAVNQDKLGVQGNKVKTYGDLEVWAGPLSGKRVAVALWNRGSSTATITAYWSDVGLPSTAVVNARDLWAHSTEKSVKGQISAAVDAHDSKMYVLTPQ

CCn1cnc2c(Nc3cccc(Cl)c3)nc(N[C@@H]3CCCC[C@@H]3N)nc21
active: Potency [3] 3.16 µM | Potency [4] 3.98 µM
inactive: Potency [1] | Potency [2]

C[N+]1(C)CCC(OC(=O)C(c2ccccc2)c2ccccc2)CC1
1.6% and -18%: max response ([5]; measured here: lipid channel max response)
active: Potency [3] 8.91 µM | Potency [4] 12.6 µM
inactive: activity change, negative = inhibition ([5]; at 57.5 µM (top of the series)) -1.55% and -0.573% | Potency [1] | Potency [2]
3.78% and -17.3%: max response ([5]; measured here: cell count channel max response)

CNc1ccc2oc(C[C@H]3O[C@@]4(CC[C@H]3C)O[C@H]([C@H](C)C(=O)c3ccc[nH]3)[C@H](C)C[C@H]4C)nc2c1C(=O)O
active: Potency [3] 1.12 µM | Potency [4] 1.26 µM
inactive: Potency [1]

C/C(O)=C(\C#N)C(=O)Nc1cc(Br)ccc1Br
inactive: Potency [6] | Potency [3] | Potency [4]

C=CCN1CCC23c4c5ccc(O)c4O[C@H]2C(=O)CC[C@@]3(O)C1C5 (stereo not given in full)
inactive: Potency [6] | Potency [1] | Potency [2] | Potency [3] | Potency [4]

CC1(C(=O)O)C2CCC(O2)C1(C)C(=O)O (stereo not given)
inactive: Potency [6] | Potency [1] | Potency [2]
active: Potency [3] 3.55 µM | Potency [4] 3.16 µM

CN1C2CCC1CC(OC(c1ccccc1)c1ccc(Cl)cc1)C2 (stereo not given)
inactive: Potency [6] | Potency [1]
active: Potency [3] 2.24 µM | Potency [4] 2.24 µM

CCCCCCCCCCCCCC(=O)O[C@@H]1[C@@H](C)[C@@]2(O)[C@@H](C=C(CO)C[C@@]3(O)C(=O)C(C)=C[C@@H]23)C2C(C)(C)[C@@]21OC(C)=O (stereo not given in full)
active: Potency [3] 5.62 µM | Potency [4] 11.2 µM

CCCCCCCCOC(=O)c1ccccc1C(=O)OCCCCCCCC
inactive: Potency [7] | Potency [8] | Potency [9] | Potency [10] | Potency [11] | Potency [12] | Potency [13] | Potency [14] | Potency [15] | Potency [16]

ClCC1CO1 (stereo not given)
inactive: Potency [7] | Potency [8] | Potency [10] | Potency [12] | Potency [15] | Potency [16]

O=C1C2CC=CCC2C(=O)N1SC(Cl)(Cl)Cl (stereo not given)
active: Potency [7] 2.51 µM and 3.16 µM | Potency [8] 2.51 µM and 5.01 µM | Potency [9] 5.01 µM and 6.31 µM | Potency [10] 5.01 µM and 7.94 µM | Potency [11] 3.98 µM and 7.94 µM | Potency [12] 3.16 µM and 5.01 µM | Potency [13] 2 µM and 3.98 µM | Potency [14] 1.58 µM and 3.16 µM | Potency [15] 3.98 µM and 6.31 µM | Potency [16] 15.8 µM

CC(C)(C)c1cc(O)ccc1O
active: Potency [7] 50.1 µM | Potency [8] 50.1 µM | Potency [11] 50.1 µM | Potency [12] 50.1 µM | Potency [13] 50.1 µM and 39.8 µM | Potency [14] 31.6 µM
inactive: Potency [15] | Potency [16]

O=Cc1ccco1
inactive: Potency [7] | Potency [8] | Potency [9] | Potency [10] | Potency [11] | Potency [12] | Potency [13] | Potency [14] | Potency [15] | Potency [16]

S=C=S
inactive: Potency [7] | Potency [8] | Potency [9] | Potency [10] | Potency [11] | Potency [12] | Potency [13] | Potency [14] | Potency [15] | Potency [16]

C=CCN=C=S
inactive: Potency [7] | Potency [8] | Potency [9] | Potency [10] | Potency [11] | Potency [12] | Potency [13] | Potency [14] | Potency [15] | Potency [16]

C[C@H]1CC[C@@H]2[C@@H](C)[C@H]3[C@H](C[C@H]4[C@@H]5CC=C6CC(O[C@@H]7O[C@H](CO)[C@H](O)[C@H](O[C@@H]8O[C@H](CO)[C@@H](O)[C@H](O)[C@H]8O)[C@H]7O[C@H]7O[C@@H](C)[C@H](O)[C@@H](O)[C@H]7O)CC[C@]6(C)[C@H]5CC[C@]34C)N2C1 (stereo not given in full)
inactive: Potency [15]
active: Potency [7] 39.8 µM | Potency [8] 31.6 µM | Potency [9] 50.1 µM | Potency [16] 39.8 µM

[Cl-].[Cl-].[Hg+2]
active: Potency [7] 0.316 µM | Potency [9] 12.6 µM | Potency [11] 5.01 µM | Potency [12] 3.16 µM | Potency [14] 0.398 µM | Potency [15] 20 µM | Potency [16] 3.16 µM

ClC=C(Cl)Cl
inactive: Potency [7] | Potency [8] | Potency [9] | Potency [10] | Potency [11] | Potency [12] | Potency [13] | Potency [14] | Potency [15] | Potency [16]

C[C@@H]1[C@@H]2Cc3ccc(O)cc3[C@@]1(C)CCN2CC1CC1
inactive: outcome [17] | outcome [18] | outcome [19]

C[C@H]1CCC[C@H](O)CCCCCc2cc(O)cc(O)c2C(=O)O1
inactive: Potency [7] | Potency [8] | Potency [9] | Potency [10] | Potency [11] | Potency [12] | Potency [13] | Potency [14] | Potency [15] | Potency [16]

N#CCCN
inactive: outcome [17] | outcome [18]

C[N+]1(C)[C@@H]2CC[C@H]1CC(OC(=O)c1c[nH]c3ccccc13)C2 (stereo not given in full)
inactive: outcome [17]

O=C/C=C/c1ccccc1
inactive: Potency [7] | Potency [8] | Potency [9] | Potency [10] | Potency [11] | Potency [12] | Potency [13] | Potency [14] | Potency [15] | Potency [16]

Source: PubChem BioAssay (NCATS)
